SARS PLpro yeast = blocks SARS-CoV papain-like protease in a yeast assay; S. cerevisiae expressing SARS-CoV PLpro, growth rescue; Potency, µM (series often up to 32.9 µM), for inactives: at the top dose activity, positive = growth rescue, actives largely listed as activators; 330,000 compounds, 0.19% hits; AID 485353; calls by dose curve; note: potency is the fitted concentration of half-maximal effect; 0% is about no effect; nearly all actives have a fitted effect of over 55% in size
NS1 inh = influenza NS1 inhibition. Potency, µM (doses to about 46.1 µM), inactives show top-dose activity, positive = more growth. 270,000 compounds, 0.4% hits. AID 2326; calls by dose curve; note: potency is the fitted concentration of half-maximal effect; actives are rising curves; nearly all actives have a fitted effect of over 50% in size
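A cell-based growth assay was used: compounds that relieve NS1-induced slow growth of budding yeast raise OD600. Assay medium was yeast nitrogen base with ammonium sulphate and -URA supplement, pH 6.0, with 2% galactose.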
Shiga inhibitor = Shiga toxin inhibition; Vero cells, Shiga toxin protein synthesis inhibition reporter; AID 2315; 290,000 compounds, 9.2% hits; inhibition, % at 38.7 µM; in the data active = inhibition mostly above about 28%, no sharp cut-off; inactive = mostly below about 43%; note: 0% is about no effect
Pf growth 96h = P. falciparum growth inhibition at 96 hour, primary screen for plastid delayed-death inhibitors; P. falciparum luciferase reporter growth, 96 h; Potency, µM (series often up to 28.7 µM), without a hit: top-dose activity change, negative = inhibition, most hits filed as inhibitors; 320,000 compounds, 6.9% hits; AID 504834; note: potency is the fitted concentration of half-maximal effect; % is set by controls: 0 for no effect and ±100 for the full control effect
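Luminescence readout: decreased luciferase signal marks inhibited growth of reporter-expressing P. falciparum in infected red cells (2% hematocrit, 0.05% parasitemia final), exposed to compound two generations (96 h, 37 C, 5% CO2).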
Cycloheximide cs = affects cycloheximide protein synthesis inhibition readout, counter-screen; 300,000 compounds, 12% hits; cell reporter, cycloheximide protein synthesis inhibition counterscreen; max response, %; AID 2314; in the data active = max response mostly above about 13%, no sharp cut-off; inactive = mostly below about 14%; note: read at 38.3 µM for the half of the compounds with a filed dose; 0% is about no effect
Pf growth 48h = inhibits P. falciparum growth in the first generation, 48 h. Potency, µM (series often up to 28.7 µM), without a hit: at the highest dose activity change, negative = inhibition, actives largely listed as inhibitors. 310,000 compounds, 5.9% hits. P. falciparum luciferase growth in erythrocytes, 48 h; note: potency is the fitted concentration of half-maximal effect; % is set by controls: 0 for no effect and ±100 for the full control effect
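Luciferase-expressing parasites in RBCs, 2% Hct / 0.1% parasitemia final; RPMI 1640 + 0.5% Albumax; 37 C, 5% CO2, one generation; luminescence read-out, lower signal = inhibition.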
* hit, by the source's call; ? = inconclusive; / = not tested or not shown; [ ] = remark or other dose. The list is not random: actives were taken first. Their share in the collection is about 21%. Unless noted, calls come from the whole dose curve; as a rule, active = well fitted inhibition curve with a large enough effect; inconclusive = small, poorly fitted or top-dose-only effect, or another doubt; inactive = no such curve, though single readings can be large or run the other way.

SMILES | SARS PLpro yeast | NS1 inh | Shiga inhibitor | Pf growth 96h | Cycloheximide cs | Pf growth 48h
CCC(=O)c1ccc(OCC(O)Cn2c(C)nc3ccccc32)cc1 (stereo not given) | 1% | -10% | 1 | 14% | 1 | -3%
Cn1c(SCC#N)nnc1-c1cnccn1 | 19% | 1% | -4 | -17% | -1 | 24%
CSc1ccccc1N=CC1=C(O)CC(C)(C)CC1=O | ? | 2% | 22 | / | 11 | 3%
Cc1ccccc1C(=O)Nc1ccnn1C1CCN(C(C)Cc2ccccc2F)CC1 (stereo not given) | -3% | -6% | -4 | ? | -3 | ?
O=C(NCCN1CCOCC1)Nc1ccc(F)cc1 | -1% | 3% | -5 | 66% | -3 | 0%
O=C(C[C@@H]1C/C=C\CCC(=O)OC[C@H](Cc2ccccc2)NC1=O)N[C@@H](CO)Cc1ccccc1 | 1% | / | / | / | / | /
CCC1Oc2ccc(C)cc2N(CC(=O)NCc2cccc(OC)c2)C1=O (stereo not given) | -17% | -89% | 11 | 5% | 7 | ?
O=C(COc1ccc2ccccc2c1)Nc1ccc(S(=O)(=O)N2CCCCCC2)cc1 | -2% | 4% | 10 | ? | -5 | 12µM*
CCN(CCNC(=O)CN(C)S(=O)(=O)c1cccc2nsnc12)c1ccccc1 | -6% | -3% | -9 | 12µM* | 1 | /
COc1cccc2cc(C(=O)NCCN3CCOCC3)c(=O)oc12 | -1% | 3% | -7 | 15% | 1 | 13%
O=C(CSCC(=O)N1CCN(c2ccccc2)CC1)Nc1nc(-c2ccc(Cl)s2)cs1 | 6% | 11% | 9 | ? | 6 | ?
O=C(C[n+]1ccc(/C=N/O)cc1)N1CCCCC1 | 0% | 0% | 28 | 20% | 1 | -16%
CC(/C=N/NC(=O)c1ccccn1)=C\c1ccco1 | -2% | -7% | 94* | -14% | 33* | 114%
Cn1c(SCCCC(=O)c2ccc(Br)cc2)nnc1-c1ccncc1 | 3% | -3% | 8 | 8.3µM* | -2 | /
CCC(=O)Nc1cccc(C(=O)OCc2cccc([N+](=O)[O-])c2)c1 | -3% | -37% | 2 | 28% | 7 | -17%
Cn1c(/C=C/c2ccc(Br)cc2)nc2ccccc2c1=O | -2% | -4% | 20 | 10% | 30* | /
CCOC(=O)C1C(c2ccc(O)c(OC)c2)NC(=S)NC1(O)C(F)(F)F (stereo not given) | -9% | 6% | -2 | -11% | -4 | 6%
COc1cccc(CNc2ccc([N+](=O)[O-])cc2Cl)c1O | -12% | / | 44 | -17% | 39* | -8%
O=C1/C(=C/c2ccccc2)CCCc2ccccc21 | -8% | -16% | 96* | 26% | 63* | 7%
CCC(C)c1ccc(NC(=O)Nc2cnccn2)cc1 (stereo not given) | -1% | 1% | 87* | 55% | 74* | ?
Cc1ccc(C(=O)O/N=C(\N)c2ccccc2)c(Cl)c1 | -13% | -42% | 16 | 35% | 36* | 15%
Cc1cc(C)nc(SCC(=O)NC(=O)c2ccccc2O)n1 | -2% | / | / | / | / | /
O=C(Cc1ccc(S(=O)(=O)N2CCOCC2)s1)N1CCN(S(=O)(=O)c2cccc([N+](=O)[O-])c2)CC1 | -1% | / | / | ? | / | ?
CC1CCC/C(=C(\C#N)c2nc(-c3cc4ccccc4oc3=O)cs2)C1 (stereo not given) | 5% | 25% | 89* | 6.6µM* | 51* | 296%
COc1ccc2c(c1)-c1nc(/N=C/c3c(O)ccc4ccccc34)sc1CC2 | -45% | -33% | 5 | 4.7µM* | 7 | 11%
SMILES | SARS PLpro yeast | NS1 inh | Shiga inhibitor | Pf growth 96h | Cycloheximide cs | Pf growth 48h
O=C1CN(C(=O)CSc2nnc3ccccn23)c2ccccc2N1 | -5% | 2% | 6 | ? | -4 | 2%
CCn1c(CNC(=O)c2ccco2)nnc1SCC(=O)c1ccc(F)cc1 | 0% | -4% | 11 | ? | -3 | 43%
C[C@H](CO)NC(=O)[C@H](C)[C@H]1C[C@]1(C)[C@H](NC(=O)OCc1ccccc1)c1ccccc1 | 18% | -10% | -15 | 1% | -3 | 3%
CCc1ccc(NC(=O)NCc2cccnc2)cc1 | -3% | 3% | 10 | ? | 27* | 64%
Cc1ccc2c(c1)c(N=NC(N)=O)c(O)n2C | 1% | 3% | 15 | 0% | 1 | 17%
CC(NC(=O)c1cc(F)c(F)c(F)c1F)c1ccc(-n2ccnc2)cc1 (stereo not given) | -13% | -6% | -9 | -4% | -1 | ?
CCCNC(=O)c1ccccc1NC(=O)c1ccc2c(c1)NC(=O)C(C)S2 (stereo not given) | -7% | -15% | 15 | ? | 12 | ?
O=c1[nH]nc(CNc2ccc(OC(F)(F)F)cc2)c2ccccc12 | -22% | / | 28 | 7% | 21 | -3%
N=C1S/C(=C\c2cn[nH]c2-c2ccc(F)cc2)C(=O)N1c1ccccc1F | 24% | ? | -3 | ? | 20* | 41%
COc1ccccc1CNC(=O)COC(=O)c1cccnc1SCC(=O)NCc1ccccc1OC | 0% | / | 68* | 0% | 29* | 16%
COc1ccc(N(CC(=O)Nc2ccc3c(c2)OCCO3)S(C)(=O)=O)c(OC)c1 | 6% | -7% | 76* | 3%[5.75 µM] | 34* | 32%
c1ccc(C2[C@H]3CN(CC4CCCCC4)[C@H](c4ccccc4)C34CC2(c2ccccc2)C4)cc1 (stereo not given in full) | -4% | 11% | 13 | ? | -3 | ?
NC(=O)C1CCN(C(=O)Cn2cccc2C(=O)c2ccccc2)CC1 | 3% | 5% | -9 | 0% | -1 | /
COc1ccc(/C=C2\CCCC3C2=NN(C(=O)CSc2n[nH]c(N)n2)C3c2ccc(OC)cc2)cc1 (stereo not given) | 0% | 15% | -14 | ? | -3 | ?
Cc1ccc(CN2CCN(CC(=O)N3CCC(C(N)=O)CC3)C2=O)cc1 | / | 21% | / | / | / | /
O=C1/C(=C/c2ccc(F)cc2)CCC1C1CCCC1 (stereo not given) | -6% | -3% | 75* | ? | 41* | 86%
CCn1c(=O)cc(OCC(=O)Nc2ccc(C)cn2)c2ccccc21 | -5% | -7% | -8 | / | -4 | 0%
O=C(NC(c1ccc(Cl)cc1)c1c(O)ccc2ccccc12)c1ccccc1 (stereo not given) | -2% | ? | -4 | 38% | 33* | 12µM*
CCOc1cccc(-c2nn(-c3ccccc3)cc2/C=C(/C#N)C(=O)NCCCn2ccnc2)c1 | -18% | 24% | -1 | ? | -2 | 2.6µM*
C=CCn1c(=O)[nH]c2cc(C(=O)N3CCN(c4ccc(C(C)=O)cc4)CC3)ccc2c1=O | -12% | -9% | 13 | 6.6µM* | 11 | /
COC(=O)c1ccc(CSCC(=O)Nc2ccccc2)cc1 | -1% | -6% | -1 | ? | -2 | 58%

High-throughput results (PubChem)
